Source: PubChem
NS1 function inh – qHTS Assay for Inhibitors of Influenza NS1 Protein Function; Potency, µM (highest dose often 46.1 µM), without a hit: top-dose activity, positive = more growth; 0.4% of 270,000 active; AID 2326, 2010; also: actives are rising curves; nearly all actives have a fitted effect of over 50% in size
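Compounds were scored for reversing the slow growth caused by influenza A NS1 in S. cerevisiae, measured by optical density at 600 nm. Assay medium contained 2% galactose at pH 6.0; NS1-free yeast of the same strain were the positive control.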
Pf growth 96h – Primary qHTS for delayed death inhibitors of the malarial parasite plastid, 96 hour incubation; P. falciparum luciferase reporter growth, 96 h; Potency, µM (top dose mostly 28.7 µM), for the others: top-dose activity change, negative = inhibition, actives largely listed as inhibitors; 6.9% of 320,000 active; AID 504834, 2011; active = well fitted inhibition curve with a large enough effect; inconclusive = small, poorly fitted or top-dose-only effect, or another doubt; inactive = no such curve, though single readings can be large or run the other way; also: % is scaled to controls: 0 for no effect and ±100 for the full control effect
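Two-generation exposure (96 h) targets delayed-death phenotype. Reporter parasites carrying integrated firefly luciferase, in red cells at 2% hematocrit and 0.05% parasitemia final, kept at 37 C, 5% CO2; luminescence loss indicates inhibition.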
SARS PLP yeast – qHTS of Yeast-based Assay for SARS-CoV PLP | S. cerevisiae expressing SARS-CoV PLpro, growth rescue | Potency, µM (top dose mostly 32.9 µM), for the others: top-dose activity, positive = growth rescue, most hits filed as activators | 0.19% of 330,000 active | AID 485353, 2010; also: 0% is about no effect; nearly all actives have a fitted effect of over 55% in size
Pf growth 48h – Primary qHTS for delayed death inhibitors of the malarial parasite plastid, 48 hour incubation | Potency, µM (top dose mostly 28.7 µM), for inactives: top-dose activity change, negative = inhibition, actives largely listed as inhibitors | P. falciparum luciferase growth in erythrocytes, 48 h | AID 504832, 2011 | 5.9% of 310,000 active; active = well fitted inhibition curve with a large enough effect; inconclusive = small, poorly fitted or top-dose-only effect, or another doubt; inactive = no such curve, though single readings can be large or run the other way; also: % is scaled to controls: 0 for no effect and ±100 for the full control effect
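First compound was added to culture medium, then infected red cells at 0.1% parasitemia and 2% hematocrit (final). After incubation at 37 C under 5% CO2, luciferase detection reagent was dispensed and light output recorded.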
* marks the source's active call; other numbers are inactive results; u = inconclusive; x = not tested or not shown. The list is not random: actives were taken first. Their share in the collection is about 10%. Unless noted, calls follow the shape of the full dose curve. Potency is read from the fitted curve at half-maximal effect.

SMILES	NS1 function inh	Pf growth 96h	SARS PLP yeast	Pf growth 48h
O=C(Nc1ccccc1C(=O)NCc1ccccc1)c1ccco1	-37.3%	13.1µM*	-7.0%	-23.4%
Cc1ccc(F)cc1NC(=O)/C=C/c1ccc(S(=O)(=O)N2CCOCC2)cc1	x	x	-8.4%	x
Cc1ccc(-c2nc(NC(=O)CSc3cc(C)c4ccccc4n3)ns2)cc1	3.5%	14.7µM*	12.8%	29.7%
O=C(NCc1nc2ccccc2[nH]1)C1=C[C@@H](c2csc3ccccc23)C[C@@H](OCc2ccc(CO)cc2)O1	15.7%	3.29µM*	-0.8%	u
O=C(Nc1ccc(Br)cc1)C(c1ccccc1)c1ccccc1	-4.2%	10.4%	2.3%	-12.7%
CC(C)[C@H](NC(=O)OCc1ccccc1)C(=O)NC(C=O)Cc1ccccc1 (stereo partly drawn)	x	3.7µM*	x	1.31µM*
COc1ccc(NS(=O)(=O)c2cc3c4c(c2)C(C)C(=O)N4CCC3)cc1 (stereo not drawn)	10.1%	7.4%	-2.3%	-12.7%
Cc1ccc(C)c(OCCCNC2CCCC2)c1C	x	u	0.2%	11.7µM*
O=C(c1cc([N+](=O)[O-])ccc1N1CCCC1)N1CCCC1	-0.6%	u	-0.9%	0.4%
COc1ccc(-c2nc3c(c4nnc(SC(C)C(=O)Nc5ccc(C)cc5)n24)COC(C)(C)C3)cc1 (stereo not drawn)	4.6%	2.62µM*	2.3%	7.38µM*
CN(C)C(=O)COc1ccc2c3c(c(=O)oc2c1)CCCC3	-10.4%	9.28µM*	0.0%	19.4%
COCCCN(Cc1ccco1)C(=O)c1cc2c(s1)-c1ccc(Cl)cc1S(=O)(=O)C2	-0.6%	u	-2.3%	3.1%
CC1CC(N(C(=O)c2ccc(Cl)cc2)c2ccccc2)c2ccccc2N1C(=O)c1ccco1 (stereo not drawn)	4.9%	9.28µM*	-12.2%	x
CS(=O)(=O)N(CCc1ccccc1)CC(=O)N1CCN(Cc2ccc3c(c2)OCO3)CC1	-1.7%	x	x	u
CC(=O)Nc1ccc(NC2=C(Cl)C(=O)c3ccccc3C2=O)cc1	x	18.1%	0.9%	0.0%
Cc1onc(-c2ccccc2)c1C(=O)N/N=C/c1ccco1	1.8%	21.4%	1.4%	87.8%
CC1=C(C(=O)OC2CCCCCCC2)C(c2ccc(O)cc2)NC(=O)N1 (stereo not drawn)	4.4%	-20.9%	2.5%	x
COc1cc2c3nnc(-c4ccc(F)cc4)c-3cn(Cc3cccc(F)c3)c2cc1OC	x	1.04µM*	3.3%	0.586µM*
COc1ccc(/C=N/Nc2cc(C)nc3ccccc23)cc1	-26.6%	16.7%	1.4%	0.738µM*
COc1ccc(OCCC(=O)OCC(=O)Nc2cccc(S(=O)(=O)N3CCCCC3)c2)cc1	x	x	-7.1%	x
COC(=O)[C@]1(C)CCC[C@@]2(C)C3CC[C@@]4(C)C[C@]3(CCC21)CC4=NO (stereo partly drawn)	x	u	-1.7%	-16.8%
O=C(c1ccco1)N1CCN(C(=O)c2cn(-c3ccccc3)nc2-c2ccccc2)CC1	x	17.2%	-1.0%	-4.9%
Cc1cccc(/C(N)=N/OC(=O)COc2ccc(Cl)cc2)c1	x	2.94µM*	-4.7%	u
COc1ccccc1[C@@]1(C)ON(c2ccccc2C(F)(F)F)C1=O	x	1.04µM*	-2.5%	1.47µM*
CCOC(=O)c1c(-c2ccc(C)o2)csc1NC(=S)NC(=O)N(C)C	-2.3%	u	0.3%	u
SMILES	NS1 function inh	Pf growth 96h	SARS PLP yeast	Pf growth 48h
COc1cc(C(=S)N2CCOCC2)cc(OC)c1OS(=O)(=O)c1ccc(C)cc1	10.4%	-36.2%	-3.4%	-19.2%
COc1ccc(S(=O)(=O)Nc2cc3c4c(c2)C(C)C(=O)N4CCC3)cc1OC (stereo not drawn)	x	-15.7%	-0.3%	-7.6%
O=C1N(c2ccccc2C(F)(F)F)O[C@]1(c1ccccc1)C1CCCCC1	x	1.04µM*	-2.2%	u
COc1ccc(CCNC(=S)NCCc2ccc(OC)c(OC)c2)cc1OC	0.1%	13.1µM*	0.2%	6.57µM*
COC(=O)COC(=O)CC(CC(N)=O)c1ccccc1 (stereo not drawn)	0.7%	9.28µM*	0.3%	-0.5%
CCOc1cc2[nH]c(=O)n(CCC(=O)N3CCN(c4ccccc4OC)CC3)c(=O)c2cc1OCC	2.0%	11.7µM*	2.5%	u
O=C(CN1C(=O)c2cccc([N+](=O)[O-])c2C1=O)N1CCN(S(=O)(=O)c2ccccc2)CC1	x	-6.6%	2.9%	-18.5%
Cc1ccc(C#CC[N+]2(C)CCCCC2)cc1	-0.3%	1.85µM*	0.9%	6.57µM*
CCOc1cc2[nH]c(=O)n(CCCCC(=O)N3CCCCCC3)c(=O)c2cc1OCC	-1.0%	9.6%	18.7%	5.22µM*
CC(=O)c1cccc(S(=O)(=O)Nc2ccccc2N2CCOCC2)c1	x	x	-10.5%	x
O=C(NCC(c1ccco1)N1CCc2ccccc21)C(=O)Nc1ccccc1 (stereo not drawn)	x	u	5.1%	1.31µM*
